# RGS4 inhibitor – Inhibitors of Regulator of G Protein Signaling (RGS) 4: qHTS; Transcreener GDP fluorescence polarization, RGS4-accelerated GTP hydrolysis; AID 504845, 2011; hit rate 0.039% among 390,000; Potency, µM (top dose mostly 114 µM), for inactives: at the highest dose activity change, negative = inhibition, hits mostly inhibitors; Regulator of G-protein signaling 4 (Homo sapiens), P49798; note: % is set by controls: 0 for no effect and ±100 for the full control effect; nearly all actives have a fitted effect of over 75% in size
# Target sequence (P49798 whole entry, looked up): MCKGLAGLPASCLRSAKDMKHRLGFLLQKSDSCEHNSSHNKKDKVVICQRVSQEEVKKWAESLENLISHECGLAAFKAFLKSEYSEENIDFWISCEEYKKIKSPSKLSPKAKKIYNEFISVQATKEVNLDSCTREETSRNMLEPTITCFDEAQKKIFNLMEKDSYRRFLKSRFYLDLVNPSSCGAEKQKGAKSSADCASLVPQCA
#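 MLSMR compounds (23 nl, pin-transferred) preincubated 10 min at room temperature with a 500nM (2x) first reagent, then RGS4 at 900nM (2x) plus Transcreener GDP mix added; fluorescence polarization (620/688 nm) read before and after 90 min at 30 °C.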
# GLP-1R inv ag – qHTS of GLP-1 Receptor Inverse Agonists (Inhibition Mode); Glucagon-like peptide 1 receptor (Homo sapiens), P43220; HEK293 GLP-1R CRE-luciferase, luminescence, 24 h; GLP-1R form is constitutively active; Potency, µM (doses to about 38.3 µM), for inactives: top-dose activity change, negative = inhibition, most hits filed as inhibitors; hit rate 1.6% among 410,000; AID 624417, 2012; note: % is set by controls: 0 for no effect and ±100 for the full control effect; nearly all actives have a fitted effect of over 55% in size
# Target sequence (P43220 whole entry, looked up): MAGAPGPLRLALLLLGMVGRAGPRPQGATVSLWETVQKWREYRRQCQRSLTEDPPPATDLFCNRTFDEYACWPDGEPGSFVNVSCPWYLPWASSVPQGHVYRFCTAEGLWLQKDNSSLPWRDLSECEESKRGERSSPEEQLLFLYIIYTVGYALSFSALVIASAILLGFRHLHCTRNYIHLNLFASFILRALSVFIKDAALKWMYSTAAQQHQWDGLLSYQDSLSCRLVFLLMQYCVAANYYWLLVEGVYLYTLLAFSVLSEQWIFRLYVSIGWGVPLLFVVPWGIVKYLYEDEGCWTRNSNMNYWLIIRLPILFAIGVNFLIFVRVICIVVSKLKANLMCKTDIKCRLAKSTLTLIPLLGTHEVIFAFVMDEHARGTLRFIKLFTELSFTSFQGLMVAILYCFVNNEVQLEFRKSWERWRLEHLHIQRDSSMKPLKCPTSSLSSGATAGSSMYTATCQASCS
#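 Constitutively active GLP-1R drives a cAMP-responsive luciferase in stably transfected HEK293 cells; test compounds are added after overnight (12 h) attachment and left 24 hr, and signal loss in luminescence marks inhibition.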
# GLP1R cytotox – qHTS of GLP-1 Receptor Inverse Agonists: Cytotox Screen; Potency, µM (titrated, usually from 38.3 µM), inactives show at the highest dose activity change, negative = inhibition, most hits filed as inhibitors; HEK293 cAMP-luciferase reporter cells, luminescence, 24 h; hit rate 0.13% among 410,000; AID 624418, 2012;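 note: loss of luciferase light is scored as toxicity; % is set by controls: 0 for no effect and ±100 for the full control effect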
#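 Step one: seed cells (200 cells/uL, DMEM with 10% Nu serum, 1% pen-strep). Step two: 12-hour incubation at 37 deg C. Step three: pin 23 nL compound, incubate 24 hr. Step four: add luciferase reagent, read luminescence 12 min later.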
# PTHR1 ag – qHTS for PTHR1 Agonists: Primary Screen; AID 743266, 2014; Potency, µM (top dose mostly 115 µM), for inactives: at the top dose activation, hits mostly activators; hit rate 0.075% among 410,000; HEK293 GP2 PTHR1 cells, GloSensor cAMP luminescence, 1 h; Parathyroid hormone/parathyroid hormone-related peptide receptor (Homo sapiens), Q03431; note: nearly all actives have a fitted effect of over 55% in size
#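 HEK-293-derived GP2 cells expressing PTHR1 and a GloSensor cAMP reporter, 3,000/well, plated overnight, given luciferin plus IBMX (each 0.5 mM as added) for 1 h at 37 °C, then compound for 1 h at 37 °C. Luminescence was read after 15 min at room temperature.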
# GLP1R ag – qHTS of GLP-1 Receptor Agonists | AID 624172, 2012 | Potency, µM (series often up to 45.6 µM), for the others: at the highest dose activation, most hits filed as activators | HEK293 GLP-1R CRE-luciferase, luminescence, 4-6 h; cells express a hypersensitive GLP-1R form | hit rate 0.007% among 380,000 | Glucagon-like peptide 1 receptor (Homo sapiens), P43220; note: % of control where 0% means no effect
# The depositor's hits bear a star; i = inactive; ? = inconclusive; . = no result shown; ! = not confirmed by another sample; [ ] = dose if it differs, or a comment. The list is not random: actives were taken first. Their share in the collection is about 1.7%. Calls come from the whole dose curve; as a rule, active = well fitted curve in the direction sought with a large enough effect; inconclusive = small, poorly fitted or top-dose-only effect, or another doubt; inactive = no such curve, though single readings can be large; an effect the other way counts as inactive or inconclusive. Potency is the fitted concentration of half-maximal effect.
SMILES,RGS4 inhibitor,GLP-1R inv ag,GLP1R cytotox,PTHR1 ag,GLP1R ag
CC(C)(C)OC(=O)NCCCCCNC(=O)c1nc[nH]c1C(=O)NCc1ccc(CNC(=O)OC(C)(C)C)cc1,9%,10µM*,?,-65%,-8%
COc1ccc(-c2coc3c(C(=O)Nc4cc(OC)c(OC)c(OC)c4)cccc23)c(C)c1,.,4.5µM*,-21%,-45%,-5%
CCN(CC)CCNCC1C(=O)O[C@@H]2C[C@@]3(C)CCC[C@H](C)C3=C[C@H]12 (some centres not stated),21%,?,?,-22%,-1%
Cc1csc2nc(COC(=O)c3ccccc3NC(=O)c3ccc(F)cc3)cc(=O)n12,9%,11%,-4%,-37%,.
CCCCCCCSc1cc(OC)c(CCNC)cc1OC,-30%,?,?,-11%,-17%
C=CCC1(O)CCC2C3CCC4=CC(=O)CCC4=C3C=CC21C (configuration not stated),.,.,.,.,16%
CCOc1ccc(C(=O)Nc2nnc(S(=O)(=O)N(C)Cc3ccco3)s2)cc1,-20%,6%,0%,-53%,-4%
CC(C)(C#CC(=O)O)OOC(c1ccccc1)(c1ccccc1)c1ccccc1,-9%,11µM*,-20%,-55%,-6%
O=C(NN=Cc1ccc(N(CCCl)CCCl)cc1)C(=O)c1c[nH]c2ccccc12,4%,5.6µM*,-3%,i,6%
COC(=O)C1=C(c2cccc(OCc3ccccc3)c2)C[C@@H]2CC[C@H]1N2C(=O)NCc1ccccc1C(F)(F)F,14%,4µM*,12%,-7%,-4%
C=CCC1=C(C)C(OC(=O)C2C(C=C(C)C)C2(C)C)CC1=O (configuration not stated),.,.,.,.,0%[96 µM]
C[C@H]1CN([C@@H](C)CO)C(=O)c2cccc(NC(=O)Nc3ccc(C(F)(F)F)cc3)c2O[C@@H]1CN(C)C(=O)Nc1ccc(F)cc1,1%,11µM*,?,-62%,-10%
O=C(Nc1ccc(Br)cc1)c1cccc(S(=O)(=O)N2CCc3ccccc32)c1,-8%,2µM*,-3%,-7%,.
CN1CCN(CCCN2c3ccccc3Sc3ccc(C(F)(F)F)cc32)CC1,19µM*!,8.9µM*,?,-11%,-1%
CCc1ccc(NC(=O)c2ccc(F)c(S(=O)(=O)N3CCc4ccccc4C3)c2)cc1,3%,8.9µM*,-8%,-41%,.
CCOc1cc(C2NCc3ccccc3-n3cccc32)ccc1OC (configuration not stated),-24%,10µM*,0%,i,-4%
CCn1cc(C(=O)NCCc2ccc(Cl)cc2)c(=O)c2cc(S(=O)(=O)N(C)C3CCCCC3)ccc21,5%,-7%,-20%,-49%,1%
CN(C)C(=O)Oc1ccc(Cl)c2cccnc12,-25%,-1%,-4%,i,0%
CCC(N)CCc1c[nH]c2ccccc12 (configuration not stated),.,.,.,.,-1%[110 µM]
C[N+]1(CCF)[C@@H]2CC[C@@H]1CC(OC(=O)C(O)(c1ccccc1)c1ccccc1)C2 (some centres not stated),.,.,.,.,11%
CCCCCc1cc(O)c2c(c1)OC(C)(C)c1ccc(C)cc1-2,.,.,.,.,-2%
COc1ccc(CCNC(=O)c2c(N)n(CCN3CCOCC3)c3nc4ccccc4nc23)cc1OC,1%,10µM*,115%,-10%,0%
COc1cc(OC)cc(C(=O)Nc2ccc(Br)cc2C(=O)c2ccccc2)c1,-19%,13%,-1%,-10%,-1%
CCCCCCCCCCCCCCCC[n+]1ccc(/C=N/O)cc1,-20%,8.9µM*,?,-16%,-19%
C=C(C)[C@@H]1CC[C@]2(C(=O)O)CC[C@]3(C)[C@H](CCC4[C@@]5(C)CC[C@H](O)C(C)(C)[C@@H]5CC[C@]43C)[C@@H]12 (some centres not stated),i,.,.,.,.
SMILES,RGS4 inhibitor,GLP-1R inv ag,GLP1R cytotox,PTHR1 ag,GLP1R ag
C[C@H]1[C@@H]2Cc3ccc(O)cc3[C@]1(C)CCN2CCc1ccccc1,.,.,.,.,4%[96 µM]
CC1CCC(C(C)C)C(OCC(O)CN2CCCC(C)C2)C1 (configuration not stated),27%,8.9µM*,?,4%,-2%
O=C1Nc2cccnc2N(C(=O)CCl)c2ccccc21,-3%,?,?,-18%,-3%
Cc1cccc(Cn2cc(C=O)c3ccccc32)c1,-8%,4µM*,-7%,-23%,10%
CCCCCCCCN1C(=O)[C@H](CC(=O)N2CCCCC2)C[C@@]2(C(=O)OCC)CCCC=C12,.,?,-11%,i,-2%
COc1ccc(C(=O)O)cc1OC,11%,-1%,16%,-24%,-1%
CC(=O)Oc1ccc(-c2ccc(C(=O)Nc3cccc(S(=O)(=O)N4CCOCC4)c3)cc2)cc1,11%,1.4µM*,?,-51%,0%
COc1ccc(NC(=O)Nc2ccc3c(c2)C(=O)N([C@H](C)CO)C[C@H](C)[C@@H](CN(C)Cc2ccc(Cl)c(Cl)c2)OCCCC[C@@H](C)O3)cc1,.,3.2µM*,3%,-15%,-2%
CCS(=O)(=O)c1ncc(Cl)c(C(=O)N(Cc2ccccc2)c2ccc(OC)cc2)n1,?,?,?,i,.
CCC(CC)c1nnc(NC(=O)CC(C)c2ccccc2)s1 (configuration not stated),-39%,10µM*,-10%,-1%,-1%
c1ccc(C2(N3CCCCC3)CCCCC2)cc1,-10%,6%,-1%,-17%,4%
O=P(Nc1cccc(F)c1)(Oc1ccccc1F)Oc1ccccc1F,22%,11µM*,-18%,i,11%
O=C(NCc1ccc2c(c1)CCN2C(=O)c1ccccc1)Nc1cccc(C(F)(F)F)c1,8%,4µM*,-23%,-76%,.
On1ccccc1=S,-113%,7.9µM*,-4%,-84%,-6%
O=P1(c2ccccc2)Nc2ccccc2N1c1ccccc1 (configuration not stated),-25%,4.5µM*,-1%,i,5%
Cc1nnc(N2CCC(C(=O)NCc3ccc(N(C)C)cc3)CC2)c2nn(-c3ccccc3)c(C)c12,37%,-8%,10%,?,.
CC[n+]1c(-c2ccccc2)c2cc(N)ccc2c2ccc(N)cc21,-7%,5.6µM*,?,i,-30%

# Screening results from PubChem.
